# Measured values published in the supplement of paper PMC7411054.
# Where a name gives a salt, the structure may show the parent alone.
# Assays:
# Experiment in all cases: lowest phenotypically active concentration; higher = less potent
# Details in all cases: treatment time: 24 h
# HepG2-ACTB-RAB5A = tested on: HepG2-ACTB-RAB5A
# Outline: (§1)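 Two criteria together defined phenotypic activity: deviation and reproducibility. Deviation meant ≥3 of 4 wells beyond the 95th percentile of Euclidean distances in solvent control wells, and reproducibility meant a median replicate Pearson correlation above the 95th percentile of non-replicates. Wells had been treated for 24 h at 0.3, 1, 3 or 9 µM in fifteen gene-edited A549, HepG2 and WPMY1 reporter lines before live imaging.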
# HepG2-CANX-COX4 = tested on: HepG2-CANX-COX4
# Outline: as §1
# HepG2-GM130-SQSTM1 = tested on: HepG2-GM130-SQSTM1
# Outline: as §1
# HepG2-TP53BP1-CLTA = tested on: HepG2-TP53BP1-CLTA
# Outline: as §1
# HepG2-TUBA1B-RELA = tested on: HepG2-TUBA1B-RELA
# Outline: as §1
# WPMY1-ACTB-RAB5A = tested on: WPMY1-ACTB-RAB5A
# Outline: as §1
# WPMY1-CANX-COX4 = tested on: WPMY1-CANX-COX4
# Outline: as §1
# WPMY1-GM130-SQSTM1 = tested on: WPMY1-GM130-SQSTM1
# Outline: as §1
# WPMY1-TP53BP1-CLTA = tested on: WPMY1-TP53BP1-CLTA
# Outline: as §1
# WPMY1-TUBA1B-RELA = tested on: WPMY1-TUBA1B-RELA
# Outline: as §1
Structure (SMILES),lowest phenotypically active concentration (HepG2-ACTB-RAB5A),lowest phenotypically active concentration (HepG2-CANX-COX4),lowest phenotypically active concentration (HepG2-GM130-SQSTM1),lowest phenotypically active concentration (HepG2-TP53BP1-CLTA),lowest phenotypically active concentration (HepG2-TUBA1B-RELA),lowest phenotypically active concentration (WPMY1-ACTB-RAB5A),lowest phenotypically active concentration (WPMY1-CANX-COX4),lowest phenotypically active concentration (WPMY1-GM130-SQSTM1),lowest phenotypically active concentration (WPMY1-TP53BP1-CLTA),lowest phenotypically active concentration (WPMY1-TUBA1B-RELA)
COc1ccc2c(NC(=O)Nc3cccc(C(F)(F)F)n3)ccnc2c1,9 µM,1 µM,9 µM,9 µM,3 µM,1 µM,1 µM,3 µM,1 µM,–
COc1ccc(N2C(=O)CSC2c2cccc(Br)c2)c(OC)c1 (stereo not drawn),9 µM,3 µM,9 µM,9 µM,9 µM,3 µM,3 µM,3 µM,3 µM,3 µM
COc1cc(C[C@H]2C(=O)OC[C@@H]2Cc2ccc(OC)c(OC)c2)ccc1O [Arctigenin],9 µM,9 µM,9 µM,1 µM,1 µM,–,–,–,–,–
FC(F)(F)c1ccc(/C=C/c2nc(COc3ccc(CCCCn4ccnn4)cc3)co2)cc1,≤ 0.3 µM,≤ 0.3 µM,≤ 0.3 µM,≤ 0.3 µM,≤ 0.3 µM,–,–,–,–,–
COc1cc2ncnc(Nc3ccc(O)c(Br)c3)c2cc1OC,3 µM,9 µM,9 µM,3 µM,3 µM,3 µM,3 µM,3 µM,3 µM,–
O=C1NC(=O)C(c2ccccc2[N+](=O)[O-])=C1Nc1ccc(O)c(Cl)c1,9 µM,9 µM,9 µM,3 µM,3 µM,9 µM,–,–,–,–
C#Cc1cccc(Nc2ncnc3cc(OCCOC)c(OCCOC)cc23)c1 [erlotinib],3 µM,3 µM,3 µM,9 µM,3 µM,–,–,–,–,–
COc1cc(N2CCC(O)CC2)ccc1Nc1cc(Nc2ccccc2S(=O)(=O)C(C)C)c2cc[nH]c2n1 [Mps1-IN-1 dihydrochloride],≤ 0.3 µM,≤ 0.3 µM,≤ 0.3 µM,≤ 0.3 µM,1 µM,9 µM,≤ 0.3 µM,3 µM,3 µM,–
CN(C)CC(=O)N1CCC[C@@H](n2nc(-c3ccc(Oc4ccccc4)cc3)c3c(N)ncnc32)C1,1 µM,3 µM,3 µM,1 µM,1 µM,3 µM,9 µM,3 µM,3 µM,3 µM
Nc1nc(Cl)nc2c1ncn2[C@@H]1O[C@H](CO)[C@@H](O)[C@@H]1F [clofarabine],≤ 0.3 µM,≤ 0.3 µM,≤ 0.3 µM,≤ 0.3 µM,≤ 0.3 µM,≤ 0.3 µM,9 µM,3 µM,≤ 0.3 µM,≤ 0.3 µM
C=CC(=O)N1CCC[C@@H](n2nc(-c3cccc(C(=O)Nc4ccc(C(C)C)c(C)c4)c3)c3c(N)ncnc32)C1,1 µM,1 µM,1 µM,1 µM,1 µM,1 µM,3 µM,3 µM,9 µM,3 µM
CCN(CC)c1ccc(/C=N/NC(=O)c2ccncc2)c(O)c1,≤ 0.3 µM,≤ 0.3 µM,≤ 0.3 µM,≤ 0.3 µM,1 µM,≤ 0.3 µM,≤ 0.3 µM,≤ 0.3 µM,≤ 0.3 µM,1 µM
Cc1ccc([N+](=O)[O-])cc1S(=O)(=O)N(C)/N=C/c1cnc2ccc(Br)cn12,≤ 0.3 µM,≤ 0.3 µM,≤ 0.3 µM,≤ 0.3 µM,≤ 0.3 µM,≤ 0.3 µM,≤ 0.3 µM,≤ 0.3 µM,≤ 0.3 µM,≤ 0.3 µM
O=C(NCCCNc1nc(Nc2cccc(NC(=O)N3CCCC3)c2)ncc1I)c1cccs1,3 µM,1 µM,3 µM,1 µM,≤ 0.3 µM,3 µM,3 µM,3 µM,3 µM,3 µM
N#Cc1c(C2CCNCC2)cc(-c2c(O)cccc2OCC2CC2)nc1N,9 µM,9 µM,9 µM,9 µM,9 µM,3 µM,3 µM,9 µM,9 µM,9 µM
O=C1c2c(O)ccc(O)c2C(=O)c2c(NCCNCCO)ccc(NCCNCCO)c21 [mitoxantrone],≤ 0.3 µM,≤ 0.3 µM,≤ 0.3 µM,≤ 0.3 µM,≤ 0.3 µM,≤ 0.3 µM,≤ 0.3 µM,≤ 0.3 µM,≤ 0.3 µM,≤ 0.3 µM
CNC1CCC2(C)C(=CCC3C2CCC24CN(C)C(C)C2CCC34)C1 (stereo not drawn) [Isoconessimine],1 µM,9 µM,1 µM,1 µM,1 µM,1 µM,3 µM,3 µM,3 µM,3 µM
COc1ccc(S(=O)(=O)Nc2cccnc2Nc2ccc(O)cc2)cc1,1 µM,1 µM,1 µM,1 µM,1 µM,≤ 0.3 µM,≤ 0.3 µM,1 µM,≤ 0.3 µM,≤ 0.3 µM
O=C(NC(NC(=S)Nc1ccc(F)c([N+](=O)[O-])c1)C(Cl)(Cl)Cl)C(c1ccccc1)c1ccccc1 (stereo not drawn),9 µM,9 µM,9 µM,9 µM,9 µM,9 µM,9 µM,9 µM,9 µM,9 µM

Structure (SMILES),lowest phenotypically active concentration (HepG2-ACTB-RAB5A),lowest phenotypically active concentration (HepG2-CANX-COX4),lowest phenotypically active concentration (HepG2-GM130-SQSTM1),lowest phenotypically active concentration (HepG2-TP53BP1-CLTA),lowest phenotypically active concentration (HepG2-TUBA1B-RELA),lowest phenotypically active concentration (WPMY1-ACTB-RAB5A),lowest phenotypically active concentration (WPMY1-CANX-COX4),lowest phenotypically active concentration (WPMY1-GM130-SQSTM1),lowest phenotypically active concentration (WPMY1-TP53BP1-CLTA),lowest phenotypically active concentration (WPMY1-TUBA1B-RELA)
CC(=O)O[C@@]12CO[C@@H]1C[C@H](O)[C@@]1(C)C(=O)[C@H](O)C3=C(C)[C@@H](OC(=O)[C@H](O)[C@@H](NC(=O)OC(C)(C)C)c4ccccc4)C[C@](O)([C@@H](OC(=O)c4ccccc4)[C@H]21)C3(C)C [Docetaxel],≤ 0.3 µM,≤ 0.3 µM,≤ 0.3 µM,≤ 0.3 µM,≤ 0.3 µM,≤ 0.3 µM,≤ 0.3 µM,≤ 0.3 µM,≤ 0.3 µM,≤ 0.3 µM
C[C@@H](Oc1cc(-n2cnc3ccc(CN4CCN(C)CC4)cc32)sc1C(N)=O)c1ccccc1C(F)(F)F,≤ 0.3 µM,≤ 0.3 µM,≤ 0.3 µM,≤ 0.3 µM,≤ 0.3 µM,≤ 0.3 µM,3 µM,≤ 0.3 µM,≤ 0.3 µM,≤ 0.3 µM
Cc1c(NC(=O)OC[C@@H]2COCCN2)cn2ncnc(Nc3ccc4c(cnn4Cc4cccc(F)c4)c3)c12,3 µM,9 µM,1 µM,3 µM,1 µM,3 µM,3 µM,9 µM,9 µM,3 µM
CN[C@H]1CC[C@@H](c2ccc(Cl)c(Cl)c2)c2ccccc21 [sertraline],3 µM,9 µM,3 µM,3 µM,3 µM,3 µM,3 µM,3 µM,3 µM,3 µM
COc1ccc(-c2ccc3ncc4c(c3c2)n(-c2ccc(N3CCNCC3)c(C(F)(F)F)c2)c(=O)n4C)cn1,≤ 0.3 µM,≤ 0.3 µM,≤ 0.3 µM,≤ 0.3 µM,≤ 0.3 µM,≤ 0.3 µM,≤ 0.3 µM,≤ 0.3 µM,≤ 0.3 µM,≤ 0.3 µM
Cc1c(C(=O)N2CCOc3ccc(-c4ccc(N)nc4)cc3C2)ccc(S(C)(=O)=O)c1F,3 µM,3 µM,3 µM,9 µM,3 µM,3 µM,3 µM,3 µM,3 µM,9 µM
Nc1ncnc2c1c(-c1cnc3[nH]ccc3c1)nn2C1CCCC1,1 µM,≤ 0.3 µM,≤ 0.3 µM,≤ 0.3 µM,≤ 0.3 µM,1 µM,1 µM,1 µM,≤ 0.3 µM,1 µM
CN(C)c1ccc(C(=O)NCCCCCCC(=O)NO)cc1,≤ 0.3 µM,≤ 0.3 µM,1 µM,1 µM,≤ 0.3 µM,1 µM,≤ 0.3 µM,≤ 0.3 µM,≤ 0.3 µM,≤ 0.3 µM
Nc1nc(Cl)nc2c1ncn2[C@H]1C[C@H](O)[C@@H](CO)O1 [cladribine],≤ 0.3 µM,≤ 0.3 µM,≤ 0.3 µM,≤ 0.3 µM,≤ 0.3 µM,1 µM,9 µM,3 µM,1 µM,1 µM
CCOC(=O)CCNc1cc(N2CCc3ccccc3CC2)nc(-c2ccccn2)n1,3 µM,3 µM,3 µM,3 µM,3 µM,9 µM,9 µM,3 µM,3 µM,9 µM
O=C(c1cccc(Cl)c1F)N1CCN(Cc2cccc(Nc3nccs3)n2)CC1,≤ 0.3 µM,≤ 0.3 µM,≤ 0.3 µM,≤ 0.3 µM,≤ 0.3 µM,1 µM,9 µM,3 µM,≤ 0.3 µM,1 µM
O=C(OC12CC3CC(CC(C3)C1)C2)c1ccc(NCc2cc(O)ccc2O)cc1 [Adaphostin],1 µM,3 µM,3 µM,3 µM,3 µM,1 µM,1 µM,1 µM,3 µM,1 µM
Cc1cc(Nc2cc(C)c(C#N)c(NC(C)CCCC(C)(C)O)n2)n[nH]1 (stereo not drawn) [TC-A 2317 hydrochloride],1 µM,1 µM,≤ 0.3 µM,≤ 0.3 µM,≤ 0.3 µM,1 µM,1 µM,1 µM,≤ 0.3 µM,1 µM
CNC(=O)Nc1ccc(-c2nc(N3CC4CCC(C3)O4)c3cnn(C4CCC5(CC4)OCCO5)c3n2)cc1,≤ 0.3 µM,≤ 0.3 µM,≤ 0.3 µM,≤ 0.3 µM,≤ 0.3 µM,≤ 0.3 µM,≤ 0.3 µM,≤ 0.3 µM,≤ 0.3 µM,≤ 0.3 µM
CCCC1(CCC)CCC2(CCN(CCCN(CC)CC)C2)CC1 [Atiprimod dihydrochloride],1 µM,1 µM,1 µM,1 µM,≤ 0.3 µM,1 µM,1 µM,1 µM,1 µM,1 µM
CCOC(=O)Nc1cc(-c2ccc(C)c(NS(C)(=O)=O)c2)nn2c(C)nnc12 [Bromosporine],≤ 0.3 µM,≤ 0.3 µM,1 µM,1 µM,1 µM,1 µM,1 µM,1 µM,1 µM,1 µM
COc1cc(Br)c(Nc2nc(-c3c(C)nc4ncccn34)cs2)c(Br)c1,1 µM,1 µM,1 µM,1 µM,1 µM,1 µM,1 µM,1 µM,3 µM,1 µM
Nc1ncnc2c1nc(Cl)n2C1O[C@H](CO)[C@@H](O)[C@H]1O (stereo partly drawn) [8-Chloroadenosine],1 µM,3 µM,1 µM,3 µM,3 µM,9 µM,3 µM,3 µM,3 µM,3 µM
